Drawing on PubChem BioAssay (NCI), this text covers growth inhibition for 40 compounds.

Compounds without any hit were thinned out: in the full panel of roughly 79,000, 15% have a hit. Values without a mark were called inactive. Cut-off read from the data, not from the text of the source: active = growth inhibition above about 70%; inactive = the rest.

A short description of the assay: NCI Yeast Anticancer Drug Screen. Data for the sgs1 mgt1 strain (AID 161).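 Note: 0% = growth of cultures given vehicle only.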 The following applies: S. cerevisiae sgs1 mgt1 strain, at 50.0 µM, stronger effect = higher value. The essentials:
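Test agents were incubated with a DNA-repair-mutant yeast strain. Growth was then read and compared against vehicle-treated controls.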
For `CC(C)(C)C1CCC(O)(CSc2ccccc2)CC1` (stereo not given), the growth inhibition was -1.75%. Under `Cc1cc(C)c(C(=O)CC(C)C)c(C)c1` stands 4.2%; under `CCc1ccc(/C(C#N)=C/c2ccccc2Cl)cc1`, 26.4%. The same measure for `CN(C)CCN1CCc2c([nH]c3ccccc23)C1c1cccnc1` (stereo not given): -4.2%; for `CNc1ncnc2c1c(C(N)=S)cn2C1OC(CO)C(O)C1O` (stereo not given): -13.7%; for `CC(=O)Nc1ccc(N(C)C)cc1Cl`: -13.7%. For `O=C(Nc1ccccc1)c1ccc(I)cc1`, the growth inhibition is 8.3%. Regarding `CCCCCCCCCC(=O)N/N=C\c1cccc2ccccc12`, the growth inhibition is 1.2%.

For `O=C(O)c1cc(O)c(C(=O)O)cc1O`, the growth inhibition is -18.6%. With `COc1ccc2[nH]c(C(F)(F)F)cc(=O)c2c1`, the growth inhibition was 5.2%. Under `CCCCN=Cc1ccc(Cl)cc1` stands -32.1%; under `O=C1c2ccccc2C(=O)N1C/C(Cl)=C/Cl`, -11.4%.

As for `CCCCCCCCCCCCCCCCN=C1C=Cc2ccccc2C1=NCCCCCCCCCCCCCCCC`, the growth inhibition was 11.6%.

As for `CC(=O)OC1=C(C)C2=C3OC(=O)C(C)=C3CC[C@@]2(C)CC1`, the growth inhibition was 6.85%. Under `O=C(CCC(=O)OCC1CCCO1)OCC1CCCO1` (stereo not given) stands 4.7%; under `C=CCCCC(C#N)c1ccc2c(c1)OCO2` (stereo not given), -4.85%; under `CCCCOc1cc(C(=O)O)ccc1[N+](=O)[O-]`, -10.3%. As to `CSC(=Nc1ccc([N+](=O)[O-])cc1C#N)NC(=O)c1ccccc1`, the growth inhibition was -29.1%. Under `Cc1ccc2[nH]c(=O)cc(C)c2c1` stands 13.8%. Consider `COc1ccc(C(O)(CCN2CCOCC2)c2ccc3c(c2)OCO3)cc1` (stereo not given), for which the growth inhibition is -7.7%.

As for `CCN(CC)c1ccc(N=C2C=C(C(=O)Nc3ccc(C(=O)O)cc3)C(=O)c3ccccc32)c(C)c1`, the growth inhibition was -16.9%.

As to `NNC(=O)c1cccc2c1Oc1ccccc1S2`, the growth inhibition is 10.9%.

In the case of `O=C(NN=C1c2ccccc2-c2ccccc21)C(F)(F)F`, the growth inhibition was 4.65%.

As for `O=C1CC23CC(=O)CC2(C1)c1ccccc1C3=O` (stereo not given), the growth inhibition is 4.65%. Under `CSC(=NNC(N)=O)SC` stands 1.2%. `CC(=O)N(CCCc1ccccc1)C(C)(C)C`: the growth inhibition is -3.05%. Turning to `O=C(NC1C2CC3CC(C2)CC1C3)c1cc(/C=C/c2ccccc2)[nH]c(=S)n1` (stereo not given), the growth inhibition was 13.1%. On to `CCOC(=O)Cc1ccc2c(c1)sc1nc(-c3ccc(OC)cc3)cn12`, for which the growth inhibition is 21.2%. Under `CN(C)CCN1CC2C3CCCCC3=C3CCCCC3C2C1` (stereo not given) stands 31.9%.

For the compound `CNC(C)C#N` (stereo not given), the growth inhibition was -11.9%. With `Nc1c(Cl)cnn2nnnc12`, the growth inhibition was -15.6%. Regarding `CSCCNC(=O)CS(=O)(=O)c1ccc(N)cc1`, the growth inhibition is -7.65%. Under `N#CCCS(=O)(=O)O` stands -6.9%; under `COCCNc1ccc([N+](=O)[O-])cc1[N+](=O)[O-]`, -3.75%; under `FC(F)(F)c1cccc(N=Cc2ccc(C=Nc3cccc(C(F)(F)F)c3)cc2)c1`, 13.3%. The same measure for `CO[C@@H]1C[C@H]2[C@@H]3CC[C@H]([C@H](C)COC(C)=O)[C@@]3(C)CC[C@@H]2[C@@]2(C)CC[C@H]3C[C@]312`: 1.55%.

As for `CCCCC(C=O)(CC)CCC#N` (stereo not given), the growth inhibition was 46.3%. Under `CCCCCC(=O)/C=C/Sc1n[nH]c(=O)[nH]c1=O` stands 64.2%.

With `CC(=O)c1nc2ccccc2n1CC(=O)c1ccc([N+](=O)[O-])cc1`, the growth inhibition is 6.2%. On to `CCOC(=O)C(=O)C1CC(c2ccccc2)=NNC1=O` (stereo not given), for which the growth inhibition is 12.9%.
